# About 83,000 compounds went through this panel and 20% of them were active in at least one assay; those are over-represented in the sample as a whole.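 Single-concentration screen, 48 h exposure, 96-well plates. Endpoint: percent growth. Below 10 = active.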 Values without a mark were called inactive. Active and inactive are the calls of the source.
# Key:
# Experiment in all cases: NCI-60 one-dose screen, 48 h (100 = growth as untreated, 0 = no growth, -100 = all killed)
# Conditions in all cases: 10 µM
# [1] = test system: HCT-15 colon
# [2] = test system: HT29 colon
# [3] = test system: SNB-75 CNS
# [4] = test system: SNB-19 CNS
# [5] = test system: U251 CNS
# [6] = test system: PC-3 prostate
# [7] = test system: SK-MEL-5 melanoma
# [8] = test system: UACC-62 melanoma
# [9] = test system: LOX IMVI melanoma
# [10] = test system: SK-MEL-28 melanoma
# [11] = test system: SK-MEL-2 melanoma
# [12] = test system: EKVX NSCLC
# [13] = test system: SN12C renal
# [14] = test system: UO-31 renal
# [15] = test system: TK-10 renal
# [16] = test system: ACHN renal
# [17] = test system: A498 renal
# [18] = test system: CCRF-CEM leukemia
# [19] = test system: MOLT-4 leukemia
SMILES,growth [1],growth [2],growth [3],growth [4],growth [5],growth [6],growth [7],growth [8],growth [9],growth [10],growth [11],growth [12],growth [13],growth [14],growth [15],growth [16],growth [17],growth [18],growth [19]
CN(C)CCCOc1cccc(NC2=C(Cl)C(=O)C(Nc3cccc(OCCCN(C)C)c3)=C(Cl)C2=O)c1,-19.5% (active),-67.4% (active),53.8%,-42.3% (active),-78% (active),0.365% (active),-96.5% (active),-72.9% (active),-82.6% (active),-72.7% (active),-65.6% (active),-95.8% (active),-69.2% (active),-92.7% (active),-99.3% (active),-98.3% (active),44.5%,-37.6% (active),-37.1% (active)
CN(C)CCN(Cc1ccccc1)c1ccc2ccccc2n1,98%,89.7%,82%,95.6%,94.2%,81.4%,91.7%,92.9%,88.8%,101%,103%,109%,93.8%,76.2%,93.1%,95.8%,119%,88.6%,104%
NNC(=O)Oc1c(Cl)cc(Cl)cc1[N+](=O)[O-],99.2%,100%,106%,106%,97.5%,107%,103%,104%,98%,108%,103%,105%,111%,87.4%,94.1%,106%,118%,100%,97.6%
COc1ccc(-c2nnc(SCC(=O)Nc3ccc(C(=O)/C=C/c4ccccc4)cc3)n2-c2ccccc2)cc1OC,86.5%,60.3%,84.2%,83.3%,79.5%,69.5%,83.1%,81.1%,32.5%,89.3%,100%,120%,84.9%,69.2%,93.1%,98.9%,82.5%,93.6%,59.7%
O=C(CCl)Nc1ccc(Cc2ccc(NC(=O)CCl)cc2)cc1,-39.7% (active),-39.1% (active),61.1%,26.3%,-85.7% (active),2.98% (active),-88.5% (active),-9.18% (active),-84.6% (active),5.21% (active),-20.6% (active),-3.32% (active),31.6%,54.5%,83.6%,-20.1% (active),111%,0.0611% (active),-4.84% (active)
O=C(CSc1nnc(-c2ccc(Cl)cc2)o1)Nc1ccc(C(=O)/C=C/c2ccc(Cl)cc2)cc1,107%,99%,98.1%,94.6%,104%,92.8%,94.1%,87.6%,98%,110%,101%,129%,95.9%,69.4%,118%,114%,94.7%,,92.6%
COc1cc(C(=O)N2CCN(c3cc4c(cc3F)c(=O)c(C(=O)NO)cn4C3CC3)CC2)cc(OC)c1OC,106%,105%,96.3%,100%,98.1%,93.6%,101%,95%,94.1%,108%,90.2%,89.5%,108%,92.1%,87.4%,101%,91.4%,,103%
Nc1nccc(OCCO)n1,98.4%,88.3%,89.5%,101%,107%,103%,99.2%,106%,97.5%,112%,99.5%,97.8%,107%,91%,90%,108%,114%,113%,99.9%
CCOC(=O)c1cc(C(=O)c2cc(OC)c(OC)c(OC)c2)n2nc(C)ccc12,25.3%,8.05% (active),47.7%,54%,19.1%,30.6%,3.09% (active),59%,31%,70.3%,27.7%,88.3%,60.1%,39.9%,78%,49.4%,23.4%,17.1%,18.4%
CCN(CC)CCNc1ccc(C)c2sc3cc(Cl)ccc3c(=O)c12,26.6%,-25% (active),59.8%,47%,16.5%,34.9%,14.1%,-67% (active),-84.5% (active),-59.3% (active),36.5%,71.3%,35.6%,26.9%,50.6%,28.1%,53.5%,11.6%,1.35% (active)
O=C(/C=C/C=C/c1c(C2CC2)nc2ccccc2c1-c1ccc(F)cc1)c1cccs1,18.6%,-38.5% (active),43.4%,42.3%,-19.4% (active),24.9%,-77.1% (active),13.3%,-71.5% (active),-2.12% (active),-76.5% (active),49.3%,38.1%,-43.8% (active),22.4%,-42.6% (active),-21.7% (active),,8.46% (active)
CN1CCN(CC(=O)Nc2cccc(-n3cc(-c4ccncc4)c(-c4ccc(Cl)c(O)c4)n3)c2)CC1,40.5%,4.08% (active),30.5%,55.5%,30.8%,26.6%,27.3%,48.3%,14.6%,60.8%,28.2%,63.6%,64.9%,50.2%,103%,44.7%,35.6%,23.9%,26.4%
COC1OC(COS(=O)OC)C(O)C(O)C1OS(=O)OC (centres undefined),96.5%,103%,105%,103%,99.3%,100%,104%,107%,100%,110%,112%,103%,106%,88.8%,88.6%,106%,116%,101%,92.1%
